# From PubChem BioAssay AID1961 (Sanford-Burnham Center for Chemical Genomics, 2009)
# The campaign covered roughly 290,000 compounds. About 140 (0.048%) were called active.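 How the source made its calls: active means activation above 40% with more than 50 cells counted in the well; inconclusive means wells holding fewer than 50 cells, flagged as toxic or sparse; inactive means the rest.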 The full list was thinned out, with actives kept by preference.
# How the values were obtained:
# [1] = selective activators of receptor GPR55 – imaging, U2OS cells, beta-arrestin-GFP redistribution, primary screen (AID 1961); conditions: measured here: cytotoxicity, cells analyzed, at 10 µM;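 further: U2OS osteosarcoma cells stably expressing GPR55 and beta-arrestin-GFP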;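 on activation: plate controls were DMSO negative control for no effect and LPI positive control for full effect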
# [2] = molecular target: G-protein coupled receptor 55 (Homo sapiens) (UniProt Q9Y2T6); assay: as above; conditions: at 10 µM, stronger effect = higher value
# Chain of G-protein coupled receptor 55 (Homo sapiens) (Q9Y2T6 whole entry, looked up): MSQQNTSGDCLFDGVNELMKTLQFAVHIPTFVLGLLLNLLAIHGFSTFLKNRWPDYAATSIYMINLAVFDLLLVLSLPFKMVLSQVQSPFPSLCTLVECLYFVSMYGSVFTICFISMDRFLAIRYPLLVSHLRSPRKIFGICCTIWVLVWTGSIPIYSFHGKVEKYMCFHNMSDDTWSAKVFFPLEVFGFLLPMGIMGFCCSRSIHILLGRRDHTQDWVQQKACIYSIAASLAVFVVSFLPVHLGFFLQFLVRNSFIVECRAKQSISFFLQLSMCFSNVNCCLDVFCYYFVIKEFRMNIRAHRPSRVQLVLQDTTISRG
SMILES,cell count [1] [cells],activation [2]
Cc1cccc2nc(COc3ccc(Cl)c4cccnc34)cn12,263,80.9% (active)
COc1ccc(CN2C(=O)c3ccccc3C2=O)cc1,379,0.6% (inactive)
O=C(NCc1ccc(F)cc1)C(=O)NCC1OCCCN1S(=O)(=O)c1cccs1 (configuration not stated),348,-0.1% (inactive)
Cc1ccc(C(=O)N2CCN(c3ccccn3)CC2)cc1C,396,-0.1% (inactive)
COc1cccc(C2/C(=C(\O)c3ccc4c(c3)OCCO4)C(=O)C(=O)N2CC2CCCO2)c1 (configuration not stated),382,0.2% (inactive)
COc1cc2c3nnc(-c4ccccc4)c-3cn(Cc3ccc(F)cc3)c2cc1OC,393,1.3% (inactive)
Cc1cccc(CC(=O)N2CCOCC2)c1,411,1.4% (inactive)
CCOc1ccc(/C=N/NC(=O)C(C)N(c2ccc(OC)cc2)S(C)(=O)=O)cc1OCC (configuration not stated),265,0.6% (inactive)
CC(C)(C)C1=CC(=Nc2ccccc2N)C=C(C(C)(C)C)C1=O,328,-0.1% (inactive)
Cc1c(Cl)c(=O)oc2cc(OCC(=O)NCc3cccs3)ccc12,357,0% (inactive)
CCOC(=O)Cn1c(CN2CCN(C(c3ccccc3)c3ccccc3)CC2)nc2c1c(=O)n(C)c(=O)n2C,284,0.3% (inactive)
COc1cccc(C(=O)Nc2cnn(C(C)C)c2)c1,253,-0.2% (inactive)
CCOC(=O)N1CCN(C(=O)c2ccc3c(c2)N(Cc2cccc(Cl)c2)C(=O)c2ccccc2S3=O)CC1 (configuration not stated),331,21.2% (inactive)
O=C(NCCN1CCN(C(=O)c2ccc(F)cc2)CC1)c1ccc(F)cc1,452,0.2% (inactive)
CCCCSc1nnc2n(CCc3ccccc3)c(=O)c3c4c(sc3n12)COC(C)(C)C4,332,58% (active)
CC(C)OCC(O)Cn1c(N2CCCC2)nc2c1c(=O)[nH]c(=O)n2C (configuration not stated),350,-0.2% (inactive)
O=C(N/N=C\c1cccnc1)c1ccc(Cl)cc1Cl,331,0.3% (inactive)
CCN(CC)S(=O)(=O)c1ccc(N2CCOCC2)c(NCC(=O)Nc2ccc(F)cc2)c1,259,-0.1% (inactive)
CC(=O)c1c(C)[nH]c(C(=O)NCCc2c[nH]c3ccccc23)c1C,348,-0.1% (inactive)
CCCN1CCC(=O)N([C@H](CSc2ccc(C)cc2)CC(C)C)CC1,328,5.1% (inactive)
Cc1nn2c(C(F)(F)F)c3c(nc2c1-c1ccccc1)CCC3,390,0.4% (inactive)
COc1ccc(CNC(=O)CN(C(=O)c2csnn2)c2ccccc2F)cc1,338,-0.1% (inactive)
Nc1c(-c2ccccc2)c(CSc2nc3ccccc3[nH]2)nn1-c1ccc(C(=O)O)cc1,311,-0.2% (inactive)
COc1ccc(CN2C(=O)c3cccc4cccc(c34)C2=O)cc1,353,-0.1% (inactive)
Cn1c(=O)c(C(=O)COC(=O)c2cc(-c3ccco3)nc3ccccc23)c(N)n(Cc2ccccc2)c1=O,365,8.3% (inactive)
COc1ccc(OCc2n(CC(=O)OC3CC(C)CCC3C(C)C)c3ccccc3[n+]2C)cc1 (configuration not stated),350,25.5% (inactive)

SMILES,cell count [1] [cells],activation [2]
Cc1oc2c(C)c(O)ccc2c(=O)c1N1C(=O)c2ccccc2C1=O,286,0.2% (inactive)
Cc1sc2nc(CSc3nc4ccccc4c(=O)n3CCCN3CCOCC3)[nH]c(=O)c2c1C,341,-0.1% (inactive)
CC(C)N1CCN(Cc2ccc(C#CC(C)(C)O)s2)CC1CCO (configuration not stated),368,0.3% (inactive)
COc1cc(/C=C/c2cc(OC(C)=O)c3ccccc3n2)c(OC(C)=O)c([N+](=O)[O-])c1,366,0.2% (inactive)
CCOc1ccc2nc(SCC(=O)N3c4ccccc4Sc4ccccc43)sc2c1,319,16.7% (inactive)
CC(C)(C)NC(=O)COC(=O)c1cc(Br)ccc1Cl,284,-0.3% (inactive)
CC(NC(=O)Cn1nc(C(F)(F)F)c2c1CCC2)c1ccccc1 (configuration not stated),371,-0.2% (inactive)
COc1ccc2cc(CCNC(=O)C3CCCC3)c(=O)[nH]c2c1,307,-0.1% (inactive)
COc1ccc(Cl)cc1NC(=O)CSc1nnc(COc2ccccc2)n1C,350,0.2% (inactive)
O=C(NOC(=O)c1cc(Br)ccc1Cl)c1cccs1,347,-0.1% (inactive)
COc1cc2c3nnc(-c4ccc(F)cc4)c-3cn(Cc3ccc(F)cc3)c2cc1OC,348,16.9% (inactive)
O=C(CSc1nnc(-c2ccc(F)cc2)o1)NC1CCCC1,360,-0.1% (inactive)
Cc1cc(C(F)(F)F)nc(SCCN2CCCCC2)c1C#N,404,-0.2% (inactive)
Cc1nnnn1/C(=C\c1ccccc1)C(=O)OCC(=O)N1CC2(C)CC1CC(C)(C)C2 (configuration not stated),330,74.3% (active)
COc1ccc(C2CC(c3ccc(F)cc3)=NN2c2ccccc2)cc1OC (configuration not stated),391,-0.1% (inactive)
Cc1cccc2cc3c(N)c(C(=O)N4CCCc5ccccc54)sc3nc12,244,0.1% (inactive)
CC1=NNC(=O)/C1=C\c1cn(-c2ccccc2)nc1-c1ccc(Cl)cc1,376,30.2% (inactive)
O=[N+]([O-])c1ccc(/C=C/C2=NN(c3ccccc3)C(c3ccco3)C2)o1 (configuration not stated),231,21.7% (inactive)
Cc1ccc(-c2ccc(CO)o2)cc1N,282,-0.3% (inactive)
COc1ccc(NC(=O)NC2CCCCCCC2)c(OC)c1,240,-0.1% (inactive)
CS(=O)(=O)N(CC(=O)NCCc1ccccc1)C1CCCCC1,388,-0.1% (inactive)
COc1cccc(NS(=O)(=O)c2ccc3c(c2)NC(=O)C(C)C(=O)N3)c1 (configuration not stated),385,-0.1% (inactive)
COc1cc(OC)cc(C(=O)N2CCN(c3ccccc3F)CC2)c1,328,-0.2% (inactive)
O=[N+]([O-])c1ccc(N/N=C/c2sc(N3CCOCC3)nc2-c2ccccc2)c(S(=O)(=O)Nc2ccccc2Cl)c1,413,22.5% (inactive)
CCOC(=O)N1CCN(c2c(NCCCOC(C)C)c(=O)c2=O)CC1,327,-0.1% (inactive)
